D1 antagonist – Antagonist of Human D 1 Dopamine Receptor: qHTS; AID 504652, 2011; activity change, negative = inhibition, % at 10 µM; D(1A) dopamine receptor (Homo sapiens), P21728; HEK293 TREx D1 cells, calcium flux, dopamine EC80; stronger effect = lower value; hit rate 3.2% among 360,000; in the data active means activity change below about -30%; further: on the % scale 0 is the no-effect control and ±100 the full control effect
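Allosteric or orthosteric antagonism assessed as attenuation of the calcium response to EC80 dopamine, added 180 s after compound, in induced HEK293 Trex D1 cells loaded with no-wash calcium dye.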
D1 potentiator – Potentiators of Human D1 Dopamine Receptor: qHTS | D(1A) dopamine receptor (Homo sapiens), P21728 | HEK293 TREx D1 cells, calcium flux, dopamine EC20 potentiation | potentiation, % at 10 µM | hit rate 0.036% among 360,000 | AID 504651, 2011; in the data active means potentiation above about 30%; further: 0% is about no effect
D3 antag – qHTS of D3 Dopamine Receptor Antagonist: qHTS; D(3) dopamine receptor (Homo sapiens), P35462; D3R cells, DiscoveRx beta-arrestin luminescence, antagonist mode; stronger effect = lower value; max response, negative = inhibition, %; hit rate 2.5% among 360,000; in the data active means max response below about -50%; inconclusive means no clear call, values can overlap the other calls; further: on the % scale 0 is the no-effect control and ±100 the full control effect
Target sequence (P35462 whole entry, looked up): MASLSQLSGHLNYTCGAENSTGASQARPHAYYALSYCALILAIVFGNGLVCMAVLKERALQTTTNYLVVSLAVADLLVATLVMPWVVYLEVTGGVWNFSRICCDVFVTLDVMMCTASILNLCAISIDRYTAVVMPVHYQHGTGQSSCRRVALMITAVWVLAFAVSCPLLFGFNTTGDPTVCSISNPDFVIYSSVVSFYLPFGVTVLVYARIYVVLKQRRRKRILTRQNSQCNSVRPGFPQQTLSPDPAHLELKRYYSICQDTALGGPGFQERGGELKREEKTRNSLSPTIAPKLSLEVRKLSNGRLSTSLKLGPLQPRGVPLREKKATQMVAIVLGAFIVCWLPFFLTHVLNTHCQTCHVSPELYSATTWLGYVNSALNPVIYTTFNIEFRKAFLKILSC
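Cells expressing the human receptor were seeded at 1500 cells/well, incubated overnight at 37 degrees C in 5% CO2, then exposed to library compounds with dopamine controls for 90 minutes at 37 degrees C before luminescent detection.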
D1 agonist – Allosteric Agonists of the Human D1 Dopamine Receptor: qHTS; HEK293 T-REx D1 cells, calcium flux, agonist mode; activation, % at 2 µM; hit rate 1% among 360,000; in the data active means activation above about 30%; further: 0% is about no effect
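Tetracycline-induced HEK293 TREx D1 cells, force-coupled to calcium signalling, were dye-loaded with a no-wash calcium kit. Compound was pin-added after a 10 s baseline. Fluorescence was read kinetically at 1 cycle/s for 180 s, with calcium rises flagged as agonism.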
D3 ag – qHTS of D3 Dopamine Receptor Agonist: qHTS. D(3) dopamine receptor (Homo sapiens), P35462. D3R DiscoveRx beta-arrestin cells, luminescence, 90 min. max activation, %. hit rate 0.58% among 410,000. AID 652048, 2013; in the data active means max activation above about 30%; further: 0% is about no effect
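Agonist mode: compounds and dopamine controls were applied to plated cells for 90 min at 37 degrees C after an overnight attachment at 1500 cells/well. Luminescent read-out followed 30 - 60 minutes at room temperature with DiscoveRx detection reagent.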
Numbers without * were called inactive; ? = inconclusive; . = not tested or not shown; ! = not confirmed by another sample. The list is not random: actives were taken first. Their share in the collection is about 6%.

SMILES	D1 antagonist	D1 potentiator	D3 antag	D1 agonist	D3 ag
CN(C(=O)CSC1=Nc2ccccc2C2=NC(c3ccccc3)C(=O)N12)C1CCCCC1 (configuration not stated)	.	-0.3	-55.2*	4.5	-6.1
COc1cccc(N2CC(NC(=O)c3cccs3)CC2=O)c1 (configuration not stated)	.	-1.3	.	1.4	-7.0
Cc1cc(N2CCN(C)CC2)nc2ccc(NC(=S)NCCCN3CCc4ccccc4C3)cc12	-6.8	-3.5	-84.1*	2.7	-20.0
CCOC(=O)C[C@H]1c2ccccc2S(=O)(=O)N1C1CC1	.	.	0.4	.	0.2
COc1ccc2nc(C)cc(NCc3ccc(F)cc3)c2c1	-5.4	-1.2	-0.3	84.8*	1.9
COc1cc(OC)cc(C(=O)NC(C(=O)Nc2ccc3c(c2)OCO3)C(C)C)c1 (configuration not stated)	-9.1	.	19.9	2.6	-1.3
C/C(NCCc1ccc(O)cc1)=C1/CCOC1=O	.	.	6.0	.	44.9*
CCN1CCN(c2ccc(NC(=O)c3ccc(C#N)cc3F)cc2Cl)CC1	-43.3*	-11.2	8.6	10.9	-4.6
CSc1ccc(C(=O)C2CCCN(C(=O)c3ccc4c(c3)OCO4)C2)cc1 (configuration not stated)	0.8	2.8	-6.2	1.2	-3.8
COc1cc(SC)ccc1C(=O)OCC(=O)NC(=O)NC(C)C	-66.2*	-6.6	13.8	0.9	11.5
CC(=O)c1ccc(Nc2nc(NCCO)nc(OC(C(F)(F)F)C(F)(F)F)n2)cc1	-0.8	-6.8	0.0	-1.9	6.0
CCC(Cn1nnc2ccccc2c1=O)NC(=O)Nc1ccc(C)cc1C (configuration not stated)	25.8	2.6	.	0.1	2.8
Cc1cc(CSC(=N)N)c(CSC(=N)N)cc1C	-94.9*	-2.9	-21.4	2.1	-3.6
O=C(C1CCN(S(=O)(=O)N2CCOCC2)CC1)N1CCc2ccccc21	-23.8	-3.3	-8.5	2.1	-2.9
Cc1cc2c(s1)c1cnn(Cc3c(Cl)cccc3Br)c(=O)c1n2C	20.0	4.8	.	-0.1	.
CN1CCN(c2ccc([N+](=O)[O-])cc2C(=O)c2ccc(Br)cc2)CC1	4.1	-7.3	-55.7*	5.3	-8.6
COc1cc(Cl)c(C)cc1NC(=O)c1nn(-c2ccc(C)cc2)c(=O)n(C)c1=O	-97.8*	7.9	.	2.7	3.7
O=S(=O)(NCCc1ccccc1)c1cccc(S(=O)(=O)N2CCOCC2)c1	-10.3	-6.2	-5.5	2.5	-3.6
O=C(Cn1c(=O)nc(-c2ccccc2)c2ccccc21)NCCc1ccccc1	-4.2	0.6	.	1.2	9.4
Fc1ccccc1N1CCN(CC2CCCCC2)CC1	-13.2	-15.9	0.0	4.0	-4.7
Cc1cc(F)ccc1-c1cc(C(=O)NCc2cccs2)[nH]n1	.	.	-77.0*	.	-21.7
Cc1ccc(S(=O)(=O)N(C)Cc2ccc(C(=O)N/N=C3\CC(=O)CC(C)(C)C3)cc2)cc1	-41.8*	-4.0	7.2	-0.7	5.1
Cc1ccc(-n2ncc3c(N4CCC(C)CC4)ncnc32)cc1C	6.1	0.1	.	-0.7	19.1
CC(C)CNC(=S)N1CCC(c2nc(-c3ccc(F)cc3)no2)CC1	-34.5*	-7.8	8.5	19.4	-2.0
CCOC(=O)COc1ccc2ccccc2c1/C=C/[N+](=O)[O-]	12.7	-5.7	-52.0*	-0.5	-7.1
SMILES	D1 antagonist	D1 potentiator	D3 antag	D1 agonist	D3 ag
Cc1cccc(OCCCCn2c(CO)nc3ccccc32)c1	-37.6*	-5.2	-10.6	0.8	3.7
CC/C(=N\Nc1ccc([N+](=O)[O-])cc1)c1ccccc1	-33.6*	-9.6	10.8	24.0	2.2
O=C(O)c1ccc(CN2C(=O)c3cccc4c([N+](=O)[O-])ccc(c34)C2=O)cc1	1.5	-1.9	-29.4	34.1*	2.1
COc1ccc(C2CC(=O)N(CCCN(C)CCc3ccc(OC)c(OC)c3)C2)cc1 (configuration not stated)	9.0	-5.2	-6.1	-0.8	-9.0
CCn1cc(CN2CCc3c([nH]c4ccccc34)C2c2cccc(OC)c2)c(C)n1 (configuration not stated)	-35.0*	-3.3	-5.5	24.5	-4.9
COCCCNC(=S)N1CCCN(c2nc3cc(C)c(C)cc3cc2C#N)CC1	6.8	-1.1	2.0	-0.1	-2.9
O=C(Nc1ccc2nc3n(c(=O)c2c1)CCCCC3)c1c(F)ccc([N+](=O)[O-])c1F	-41.9*	-1.3	-59.2*	5.3	-5.6
CCCn1c(=O)n(-c2cc(Cl)c(OC)cc2OC)c(=O)c2c3c(sc21)CN(C(C)=O)CC3	-4.9	-0.6	.	0.8	-1.7
Cc1noc(/C=C/N(C)C)c1S(=O)(=O)N1CCC(C(=O)Nc2ccc(Cl)cc2)CC1	-45.5*	-5.4	-24.2	3.5	2.7
O=C(NCCc1csc(-c2cccnc2)n1)c1cccc(C(F)(F)F)c1	-4.2	-2.5	.	6.3	-4.5
C/C(=N\NC(=O)CNC(=O)C(c1ccccc1)c1ccccc1)c1ccccc1	-19.2	-9.0	-6.5	0.9	0.9
CC(C)OCCCNC(=O)C(=O)Nc1ccc2nc3n(c(=O)c2c1)CCCCC3	-1.9	-1.1	.	-0.7	8.5
CC(=O)Oc1cccc(N2C(=O)c3cccc4c([N+](=O)[O-])ccc(c34)C2=O)c1	-54.1*	-8.6	-8.3	3.2	12.4
Cc1ccc(-n2nc(C)c3c(C(=O)O)cc(C)nc32)cc1	-49.6*	-5.0	.	0.0	10.4
Cc1ccc(C(=O)O/N=C/c2ccc3c(c2)OCO3)cc1	-66.9*	-10.4	0.5	5.5	12.2
COc1ccc(CC(=O)NNC2=Nc3cccc4cccc2c34)cc1	14.1	0.8	-78.9*	4.0	-22.2
CC1CCN(c2nc(-c3ccccc3O)nc3ccccc23)CC1	11.5	-8.4	-25.8	2.7	-7.5
Nc1ccn(CC(=O)NCc2ccccc2)c(=O)n1	4.3	2.4	-10.6	0.6	14.8
CC(CC(=O)NCc1ccc(Cl)cc1)CC1=NS(=O)(=O)c2ccccc2N1 (configuration not stated)	-0.8	0.5	.	1.3	-10.6
Cc1[nH]c2ccc(F)cc2c(=O)c1SC(F)(F)C(F)F	-42.4*	-1.1	6.0	20.4	-2.6
Cc1cc(C)cc(NC(=O)c2sc3nc[nH]c(=O)c3c2C)c1	-1.6	1.7	.	-0.5	-10.8
CC(=O)Oc1c(C)c2c3c(c1OC(C)=O)[C@@H](C)CC[C@@H]3[C@@H](C)C[C@H]2C=C(C)C	.	1.2	5.1	-1.8	43.2*
CC(C)N(Cc1nc(-c2ccccc2)no1)C(=O)CCCN1C(=O)c2ccccc2C1=O	-49.4*	-6.4	-11.7	4.6	4.1
Cn1c(-c2c(N)n(CCc3ccccc3)c3nc4ccccc4nc23)nc2ccccc21	10.6	-4.6	23.5	77.0*	46.3*

Source: PubChem BioAssay (National Center for Advancing Translational Sciences (NCATS))
